Source: PubChem BioAssay (Tox21)
Several values for one entry are separate records, joined by “and”; a condition that tells them apart may be missing. Equal entries are not always repeated. Records with an inconclusive call do not appear. Some compounds were tested as several samples or in several runs, with calls that do not always agree. Activity calls are given as the source filed them. Unless noted, calls come from the whole dose curve; as a rule, active = well fitted curve in the direction sought with a large enough effect in the repeat runs; inconclusive = weak or mixed curves; inactive = no such curve, though single readings can be large; an effect the other way counts as inactive or inconclusive.

Assays:
[1] = qHTS assay to identify small molecule agonists of the vitamin D receptor (VDR) signaling pathway - cell viability counter screen (AID 743224); note: series mostly up to about 63 µM; % is set by controls: 0 for no effect and ±100 for the full control effect; nearly all actives have a fitted effect of over 50% in size
Procedure, shortened: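 Viability is measured in the same wells as the VDR-bla reporter assay: after 16 h compound treatment and 2 h substrate loading, CellTiter-Glo is added and luminescence read 30 min later.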

[2] = qHTS assay to identify small molecule antagonists of the vitamin D receptor (VDR) signaling pathway - cell viability counter screen (AID 743225); note: % is set by controls: 0 for no effect and ±100 for the full control effect; nearly all actives have a fitted effect of over 50% in size
Procedure, shortened: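 HEK293T VDR-bla; cpd + 1a,25-(OH)2D3 3 nM final, 16 h 37C/5% CO2; B/G FRET substrate 2 h RT; then CellTiter-Glo 30 min RT, luminescence.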

[3] = qHTS assay to identify small molecule agonists of the NFkB signaling pathway (AID 1159509; active = well fitted curve in the direction sought with a large enough effect in the signal ratio in the repeat runs, not every such curve was filed as active; the % refers to the signal ratio; note: series mostly up to about 61 µM; % is set by controls: 0 for no effect and ±100 for the full control effect)
Procedure, shortened: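 ME-180 NFkB-bla, 2,000 cells/well, overnight plating; cpd pinned in DMSO, 5 h 37 C; B/G FRET substrate 1.5 h RT; ex 405, em 460/530 nm.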

[4] = qHTS assay to identify small molecule agonists of the NFkB signaling pathway - cell viability counter screen (AID 1159515; calls by dose curve; note: series mostly up to about 61 µM; % is set by controls: 0 for no effect and ±100 for the full control effect; nearly all actives have a fitted effect of over 55% in size)
Procedure, shortened: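 Multiplexed viability readout: after the 5 hr compound exposure and 1.5 hr FRET substrate step, CellTiter-Glo reagent went into the same NFkB-bla ME-180 wells; ATP luminescence was measured after 30 min at room temperature.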

[5] = qHTS assay to identify small molecule agonists of the endoplasmic reticulum stress response signaling pathway (AID 1159516; active = well fitted activation curve with a large enough effect in the signal ratio in the repeat runs, not every such curve was filed as active; the % refers to the signal ratio; note: % is set by controls: 0 for no effect and ±100 for the full control effect)
Procedure, shortened: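 Tox21 10K library screened in quantitative HTS format on ESRE-bla HeLa cells, a beta-lactamase reporter under ER stress response element control; 5 hr treatment, FRET read.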

[6] = qHTS assay to identify small molecule antagonists of the retinoid-related orphan receptor gamma (ROR-gamma) signaling pathway - cell viability counter screen (AID 1159520); note: % is set by controls: 0 for no effect and ±100 for the full control effect; nearly all actives have a fitted effect of over 50% in size
Procedure, shortened: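 Tet-on ROR gamma CHO cells were given compounds for 2 hr, then doxycycline hyclate at 1 uM final, and incubated 16 hr at 37 C. Viability was measured as ATP content by CellTiter-Glo luminescence.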

[7] = target: Nuclear receptor ROR-gamma (Homo sapiens) (UniProt P51449); assay: qHTS assay to identify small molecule antagonists of the retinoid-related orphan receptor gamma (ROR-gamma) signaling pathway (AID 1159521;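 note: CHO cells with doxycycline inducible ROR-gamma driving an RORE luciferase reporter; top concentration of the series differs between compounds; % is set by controls: 0 for no effect and ±100 for the full control effect; nearly all actives have a fitted effect of over 50% in size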)
Procedure, shortened: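 Cells were plated, rested 4 h at 37 C, exposed to compounds for 2 h, then given 1 uM final doxycycline hyclate to induce RORγ expression. After 16 h, ONE-Glo luminescence from the ROR response element reporter was measured.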

[8] = qHTS assay to identify small molecule agonists of the AP-1 signaling pathway (AID 1159526; calls by dose curve; note: % is set by controls: 0 for no effect and ±100 for the full control effect)
[9] = target: Retinoic acid receptor RXR-alpha (Homo sapiens) (UniProt P19793); assay: qHTS assay to identify small molecule agonists of the RXR signaling pathway (AID 1159527; calls by dose curve; note: % is set by controls: 0 for no effect and ±100 for the full control effect; nearly all actives have a fitted effect of over 35% in size)
Procedure, shortened: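 Cells plated at 2,000/well, rested 5 hr at 37 C, pin-dosed with DMSO compound solutions, incubated 16 hr, then loaded with B/G FRET substrate for 2 hr at RT before dual-emission fluorescence reading.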

[10] = qHTS assay to identify small molecule agonists of the RXR signaling pathway - cell viability counter screen (AID 1159529)
Procedure, shortened: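 Steps: seed RXR-alpha-UAS-bla HEK 293T cells in assay medium containing 2% charcoal-stripped FBS; incubate 5 hr; add compounds in DMSO; incubate 16 hr at 37 C; after the bla read, add CellTiter-Glo and read luminescence at 30 min.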

[11] = qHTS assay to identify small molecule antagonists of the retinoid acid receptor (RAR) signaling pathway - cell viability counter screen (AID 1159551); note: % is set by controls: 0 for no effect and ±100 for the full control effect; nearly all actives have a fitted effect of over 35% in size
Procedure, shortened: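 Cytotoxicity counter screen in C3RL4 cells: 6 h compound exposure with 1 uM retinol (final), viability from cellular ATP by luminescence.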

[12] = qHTS assay to identify small molecule antagonists of the estrogen related receptor (ERR) signaling pathway from Tox21 library - cell viability counter screen (AID 1224834); note: nearly all actives have a fitted effect of over 30% in size; note: potency is the fitted concentration of half-maximal effect
Procedure, shortened: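 Cytotoxicity of test substances is gauged in the same ERR cells used for the antagonist screen, after 17.5 h of compound treatment at 37 C, by CellTiter-Fluor fluorescence measured after 30 min.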

[13] = target: Luciferin 4-monooxygenase (Photinus pyralis) (UniProt P08659); assay: qHTS assay to identify small molecule inhibitors of firefly luciferase (AID 1224835); note: series mostly up to about 120 µM; % is set by controls: 0 for no effect and ±100 for the full control effect; nearly all actives have a fitted effect of over 25% in size
Procedure, shortened: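 Biochemical qHTS: compounds run as interplate titrations against purified firefly enzyme, with D-luciferin and ATP each at its KM concentration. Light output recorded by CCD imaging.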

[14] = qHTS assay to identify small molecule agonists of the constitutive androstane receptor (CAR) signaling pathway - cell viability counter screen (AID 1224836); note: series mostly up to about 92 µM; % is set by controls: 0 for no effect and ±100 for the full control effect; nearly all actives have a fitted effect of over 45% in size
Procedure, shortened: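 Cells were seeded and incubated 4 hrs. Compounds were added across 15 concentrations together with PK11195 at 0.75 uM final. Plates were incubated 23 hrs at 37 C. CellTiter-Fluor was added and fluorescence measured.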

[15] = qHTS assay to identify small molecule antagonists of the retinoic acid receptor (RAR) signaling pathway (AID 1159552; note: nearly all actives have a fitted effect of over 50% in size; note: potency is the fitted concentration of half-maximal effect)
Procedure, shortened: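 Retinol at 1 uM final stimulated RARE-luciferase expression in C3RL4 cells exposed to test compounds for 6 hr at 37 C. Reduced luminescence, read 30 min after detection reagent, indicated pathway antagonism.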

[16] = qHTS assay to identify small molecule agonists of the retinoic acid receptor (RAR) signaling pathway (AID 1159553); note: % is set by controls: 0 for no effect and ±100 for the full control effect
Procedure, shortened: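 Agonist activity was scored in C3RL4 cells bearing a retinoic acid response element luciferase construct. Cells were treated with compounds for 6 hr at 37 C, and luciferase signal was measured as luminescence.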

[17] = qHTS assay to identify small molecule agonists of the AP-1 signaling pathway - cell viability counter screen (AID 1159525; calls by dose curve; note: nearly all actives have a fitted effect of over 55% in size)
Procedure, shortened: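 AP-1-bla ME-180 cells in Opti-MEM with 0.5% dialyzed FBS, compound exposure 5 h at 37 C in 15-point titration. Viability read in the same wells as ATP content by CellTiter-Glo luminescence, normalised to tetra-n-octylammonium bromide and DMSO controls.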

[18] = qHTS assay to identify small molecule antagonists of the estrogen related receptor (ERR) signaling pathway - cell viability counter screen (AID 1224818)
Procedure, shortened: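 Cells carrying the ERR pathway reporter were seeded and incubated for 6 hours before compound addition. After a 17.5-hour exposure at 37 C, live-cell protease activity was measured by CellTiter-Fluor fluorescence following 30 minutes of incubation.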

[19] = qHTS assay to identify small molecule antagonists of the estrogen related receptor signaling pathway with the pleiotropic PPARgamma coactivator (PGC) cell viability counter screen (AID 1224822)
Procedure, shortened: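 Seed PGC/ERR cells (2,000/well); incubate 6 h at 37 C/5% CO2; pin-transfer compounds in DMSO; incubate 17.5 h at 37 C; add CellTiter-Fluor; after 30 min read fluorescence.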

Sequence of Retinoic acid receptor RXR-alpha (Homo sapiens) (P19793 whole entry, looked up): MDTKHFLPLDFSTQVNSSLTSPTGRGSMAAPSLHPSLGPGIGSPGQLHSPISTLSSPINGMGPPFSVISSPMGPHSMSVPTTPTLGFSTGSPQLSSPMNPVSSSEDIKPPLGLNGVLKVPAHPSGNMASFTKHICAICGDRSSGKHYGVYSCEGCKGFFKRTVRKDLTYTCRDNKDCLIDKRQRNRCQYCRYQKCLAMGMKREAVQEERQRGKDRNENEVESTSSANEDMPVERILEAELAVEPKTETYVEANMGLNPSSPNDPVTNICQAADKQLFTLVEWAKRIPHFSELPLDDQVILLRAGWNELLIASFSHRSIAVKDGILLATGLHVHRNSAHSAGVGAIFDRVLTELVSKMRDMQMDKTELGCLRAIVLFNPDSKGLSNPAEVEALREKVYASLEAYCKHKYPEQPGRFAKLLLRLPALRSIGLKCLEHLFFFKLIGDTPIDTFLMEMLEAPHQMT
Sequence of Luciferin 4-monooxygenase (Photinus pyralis) (P08659 whole entry, looked up): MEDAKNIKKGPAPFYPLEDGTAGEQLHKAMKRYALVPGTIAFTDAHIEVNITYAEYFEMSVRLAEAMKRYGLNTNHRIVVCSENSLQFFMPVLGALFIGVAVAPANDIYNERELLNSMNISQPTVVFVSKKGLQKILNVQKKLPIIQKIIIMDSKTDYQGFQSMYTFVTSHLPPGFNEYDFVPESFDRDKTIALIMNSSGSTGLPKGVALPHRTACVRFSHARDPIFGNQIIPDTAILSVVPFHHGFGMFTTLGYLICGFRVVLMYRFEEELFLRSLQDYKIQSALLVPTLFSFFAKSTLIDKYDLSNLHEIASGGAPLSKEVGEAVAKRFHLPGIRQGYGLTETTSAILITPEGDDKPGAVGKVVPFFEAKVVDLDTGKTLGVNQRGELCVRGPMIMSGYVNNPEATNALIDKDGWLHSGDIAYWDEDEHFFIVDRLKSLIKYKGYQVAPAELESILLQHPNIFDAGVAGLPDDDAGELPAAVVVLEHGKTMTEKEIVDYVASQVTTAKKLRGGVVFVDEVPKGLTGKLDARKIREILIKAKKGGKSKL

CC(O)COCC(C)O (stereo not given)
inactive: Potency [1] | outcome [2] | outcome [3] | outcome [4] | outcome [5] | Potency [6] | Potency [7] | outcome [8] | Potency [9] | Potency [10] | outcome [11] | Potency [12] | Potency [13] | Potency [14]

O=C(O)c1cc(O)c(O)c(O)c1
inactive: Potency [1] | outcome [2] | outcome [3] | outcome [4] | outcome [5] | Potency [6] | Potency [7] | outcome [8] | Potency [9] | Potency [10] | outcome [11] | Potency [15] | Potency [16] | Potency [14]
active: Potency [12] 61.7 µM

Cc1ccc(N(C)C)cc1
inactive: Potency [1] | outcome [2] | outcome [3] | outcome [4] | outcome [5] | Potency [17] | outcome [8] | Potency [9] | Potency [10] | outcome [11] | Potency [15] | Potency [16] | Potency [12] | Potency [13] | Potency [14]

O=c1[nH]c(=O)n([C@H]2C[C@H](O)[C@@H](CO)O2)cc1Br
inactive: Potency [1] | outcome [2] | outcome [3] | outcome [4] | outcome [5] | Potency [17] | outcome [8] | Potency [9] | Potency [10] | outcome [11] | outcome [18] | outcome [19] | Potency [12] | Potency [13] | Potency [14]

C/C=C1/CC2C=CC1C2 (stereo not given)
inactive: Potency [1] | outcome [2] | outcome [4] | outcome [5] | Potency [6] | Potency [17] | outcome [8] | Potency [9] | Potency [10] | outcome [11] | Potency [15] | Potency [16] | Potency [12] | Potency [13] | Potency [14]

Cc1cccnc1
inactive: Potency [1] | outcome [2] | outcome [3] | outcome [4] | outcome [5] | Potency [6] | Potency [7] | Potency [17] | outcome [8] | Potency [9] | Potency [10] | outcome [11] | Potency [12] | Potency [13] | Potency [14]

O=P(OC(CCl)CCl)(OC(CCl)CCl)OC(CCl)CCl
inactive: Potency [1] | outcome [2] | outcome [3] | outcome [4] | outcome [5] | Potency [9] | Potency [10] | outcome [11] | Potency [16] | Potency [13] | Potency [14]
inactive and 27.3 µM (active): Potency [15]

CN(C)CCOCCN(C)C
inactive: Potency [1] | outcome [2] | outcome [3] | outcome [4] | outcome [5] | Potency [6] | Potency [7] | outcome [8] | Potency [9] | Potency [10] | outcome [11] | Potency [12] | Potency [13] | Potency [14]

CCN(CC)CCCC(C)Nc1ccnc2cc(Cl)ccc12 (stereo not given)
inactive: Potency [1] | outcome [2] | outcome [3] | outcome [4] | outcome [5] | activity, negative = cytotoxicity [6] -1.33% [at 8.39 µM] and 0.877% [at 19 µM] | activity change, negative = inhibition [7] 0.0918% [at 8.39 µM] and -4.56% [at 19 µM] | activation [8] 0.84% [at 6.97 µM] and -1.42% [at 15.8 µM] | activation [9] -0.146% [at 15.8 µM] | activity change, negative = cytotoxicity [10] -13.3% [at 6.97 µM] and -18.7% [at 15.8 µM] | activity change, negative = cytotoxicity [11] 1.59% [at 8.39 µM] and -1.6% [at 19 µM] | outcome [18] | viability change, negative = cytotoxic [12] -0.582% [at 8.39 µM] | activity change, negative = inhibition [13] -0.277% [at 10.5 µM] and -0.0339% [at 23.6 µM] | viability change, negative = cytotoxic [14] -3.22% [at 8.39 µM]
